Most compounds without a hit are left out; they make up all but 12% or so of the library.
G9a inh = blocks human histone lysine methyltransferase G9a | 8.8% of 350,000 active | AID 504332 | G9a H3K9 monomethylation, AlphaScreen, 2 h | Potency, µM (series often up to 102 µM), inactives show top-dose activity, negative = inhibition, usual class: inhibitors; also: % is scaled to controls: 0 for no effect and ±100 for the full control effect; nearly all actives have a fitted effect of over 75% in size
Target sequence (Q96KQ7 913-1193 limits assumed): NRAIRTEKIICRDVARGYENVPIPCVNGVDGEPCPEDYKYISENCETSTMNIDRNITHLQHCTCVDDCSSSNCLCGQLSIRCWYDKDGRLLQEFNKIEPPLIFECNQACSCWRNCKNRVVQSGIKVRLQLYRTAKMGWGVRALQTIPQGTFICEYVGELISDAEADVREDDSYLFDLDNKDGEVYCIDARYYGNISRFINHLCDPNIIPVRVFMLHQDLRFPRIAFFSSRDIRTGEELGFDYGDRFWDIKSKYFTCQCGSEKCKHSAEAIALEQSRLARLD
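Enzyme 20 nM + cpd, 15 min RT; add b-H3K9 pep 500 nM / SAM 20 uM; 2 h RT; anti-H3K9me1 Ab 0.5 ug/mL + SA donor / anti-rabbit acceptor beads 20 ug/mL each, 10 min; AlphaScreen read.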
JMJD2A Tudor inh = inhibitors of human JMJD2A Tudor domain; Potency, µM (highest dose often 114 µM), without a hit: top-dose activity change, negative = inhibition, usual class: inhibitors; AlphaScreen JMJD2A-Tudor / H3K4me3 peptide binding; 4.4% of 390,000 active; O75164; also: % is scaled to controls: 0 for no effect and ±100 for the full control effect; nearly all actives have a fitted effect of over 50% in size
HP1b chromo inh = inhibitors of HP1-beta chromodomain binding to methylated histone tails | P83916 | AlphaScreen HP1-beta / biotin-H3K9me3 peptide binding | Potency, µM (titrated, usually from 114 µM), inactives show at the highest dose activity change, negative = inhibition, usual class: inhibitors | 0.56% of 390,000 active | AID 540317; also: nearly all actives have a fitted effect of over 70% in size
Target sequence (P83916 whole entry, looked up): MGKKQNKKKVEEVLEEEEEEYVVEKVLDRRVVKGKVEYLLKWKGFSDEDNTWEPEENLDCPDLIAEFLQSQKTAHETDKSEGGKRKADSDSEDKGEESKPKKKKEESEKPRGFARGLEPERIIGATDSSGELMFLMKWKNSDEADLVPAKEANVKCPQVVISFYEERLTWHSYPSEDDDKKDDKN
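Compound inhibition of the preformed complex between 50 nM HP1-beta and 50 nM biotinylated H3K9me3 peptide was read by AlphaScreen. Buffer was PBS pH 7.4 with 0.01% Tween-20. Incubations ran 30 min at room temperature, with 10 ug/mL donor/acceptor beads.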
PLK1 PBD block = blocks phosphopeptide binding to human PLK1 polo-box domain | P53350 | Plk1 PBD binding of FITC phosphopeptide, fluorescence polarization | Potency, µM, inactives show max response, negative = inhibition, most hits filed as inhibitors | 2.8% of 360,000 active | AID 720504; also: series mostly up to about 57 µM; % is scaled to controls: 0 for no effect and ±100 for the full control effect; nearly all actives have a fitted effect of over 65% in size
Sfp inh = Sfp phosphopantetheinyl transferase inhibition; Q9F4F7; Biochemical Sfp PPTase activity, qHTS; Potency, µM, for the others: largest response in the series, negative = inhibition, actives largely listed as inhibitors; 3.5% of 310,000 active;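 also: the enzyme is Sfp with the accession as filed and its product quenches rhodamine fluorescence; 0% = enzyme reaction without inhibitor and -100% = no enzyme wells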
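Fluorescence-quenching assay with 15 nM Sfp, 5 uM rhodamine-CoA and 12.5 uM BHQ-2-labelled ybbR peptide in pH 7.6 Hepes/MgCl2 buffer. Enzyme was pre-incubated with compound for 15 min at room temperature. Rate was taken from the 30-min fluorescence change (525/598 nm).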
BAZ2B inh = blocks human BAZ2B. Q9UIF8. AlphaScreen BAZ2B-H3K14Ac peptide displacement. Potency, µM (titrated, usually from 114 µM), for the others: top-dose activity change, negative = inhibition, actives largely listed as inhibitors. 4.4% of 360,000 active. AID 504333; also: % is scaled to controls: 0 for no effect and ±100 for the full control effect; nearly all actives have a fitted effect of over 60% in size
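Compounds, titrated to a top concentration of 110 uM, were incubated 30 min at room temperature with preformed BAZ2B/acetyl-K14 H3 peptide complex (50 nM each). Proximity signal was measured by AlphaScreen after 20 min with beads.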
Active calls of the source: *; ? = inconclusive; nt = no result given; [ ] = dose if it differs, or a comment. Calls follow the shape of the dose curve; as a rule, active = well fitted curve in the direction sought with a large enough effect; inconclusive = small, poorly fitted or top-dose-only effect, or another doubt; inactive = no such curve, though single readings can be large; an effect the other way counts as inactive or inconclusive. Potency is read from the fitted curve at half-maximal effect.

SMILES	G9a inh	JMJD2A Tudor inh	HP1b chromo inh	PLK1 PBD block	Sfp inh	BAZ2B inh
COc1ccc(CN2CCCCCC2)cc1Br	32µM*	3.5µM*	?	-14%	0%	?
CN(C)c1cccc(NC(=O)C2(C)CC2(Cl)Cl)c1 (centres undefined)	-3%[59 µM]	-25%	-5%	-9%	11%	-11%
Cc1ccc(C(=O)CSc2ccccn2)cc1	8.9µM*	8%	25%	19µM*	50µM*	11%
CN1CCN(c2ncnc3ccc(-c4ccccc4Cl)cc23)CC1	18%[0.501 µM]	nt	nt	nt	8%	nt
CCOC(=O)C1=C(C)NC(SCC(=O)OC)=C(C#N)C1c1ccc(C(=O)OC)cc1 (centres undefined)	?	-11%	42%	-8%	56µM*	-16%
Cc1[nH]c2ccc(C(=O)N3CCN(c4ccccc4F)CC3)cc2c1C	?	89µM*	?	nt	nt	?
COCCCN1C(=O)c2ccc(C(=O)N3CCN(c4ccccc4OC)CC3)cc2C1=O	19%	-13%	30%	-4%	8%	-20%
CC(C)c1cnc2c(c1SCC(=O)Nc1ccc(OC(F)(F)F)cc1)c(=O)n(C)c(=O)n2C	?	-10%	29%[57 µM]	nt	nt	3%
Cc1ccc2c(c1)S/C(=C\c1cccc[n+]1C)N2CCO	?	?	11%	24µM*	?	-16%
Cc1ccc(N2CCN(/N=C/c3ccccc3)CC2)cc1	2%	-26%	13%	-5%	19%	-37%
CS(=O)(=O)N1Cc2ccccc2CC1C(=O)O (centres undefined)	40µM*	-11%	8%	-10%	18%	?
CN1CCN(S(=O)(=O)c2cccc(C(=O)Nc3cc(C(F)(F)F)ccc3N3CCCC3)c2)CC1	50µM*	-13%	28%	-2%	nt	2%
COc1ccc(S(=O)(=O)NC2CCSc3ccccc32)cc1OC (centres undefined)	50µM*	-26%	10%	-12%	18%	1%
CCC(=O)NC(c1ccccc1Cl)c1c(O)ccc2ccccc12 (centres undefined)	?	-19%	30%	-1%	-4%	-7%
CCOc1ccc(NC(=O)c2ccccc2SC)cc1	10%	-18%[11.4 µM]	6%	19µM*	8%	16%
NN/C(=C\[N+](=O)[O-])Nc1ccc(Cl)cc1	1.3µM*	?	3%	12µM*	-7%	?
CC1SC(=NC(=O)c2ccco2)NC1=O (centres undefined)	50µM*	?	-5%	-30%	-8%	5%
CCC(=O)N1c2ccccc2NC2=C(C(=O)CCC2)C1c1ccc(N(C)C)cc1 (centres undefined)	50µM*	-19%	40%	-4%	9%	-5%
COc1ccc(C(=O)O)cc1COc1ccc(NC(C)=O)cc1	nt	-2%	nt	nt	nt	nt
Cc1ccccc1NC(=O)CSc1nc(-c2cccs2)nc2cc(=O)[nH]n12	17%[12.7 µM]	?	6%	nt	nt	50µM*
O=C(NNc1ccccn1)C(=O)NNS(=O)(=O)c1ccc(F)cc1	38%	-29%	19%	-7%	6%	40µM*
O=C(O)/C=C/C(=O)Nc1ccc(Oc2ncnc3cc(Cl)ccc23)nc1	?	-20%	-6%	-16%	79µM*	-10%
CN(N)C(=S)NCc1ccccc1	-2%[2.33 µM]	-15%	62%	-8%	-17%	6%
CC(=O)NCCNc1nc(-c2cccc(NS(C)(=O)=O)c2)nc2ccccc12	-32%[0.501 µM]	nt	nt	nt	10%	nt
CCCN1CNc2c(c(=O)[nH]c(=S)n2CCc2cc(Cl)cc(Cl)c2)C1	nt	-27%	28%	nt	nt	nt
SMILES	G9a inh	JMJD2A Tudor inh	HP1b chromo inh	PLK1 PBD block	Sfp inh	BAZ2B inh
CCN(CC)c1cc(NCCO)c([N+](=O)[O-])c2nonc12	nt	-14%	28%	-2%	-5%	-11%
CCOC(=O)c1c(NC(=O)c2cc(-c3ccccc3OC)on2)sc(C)c1C	2.8µM*	-18%	?	nt	nt	-3%
CCCN1C(=O)/C(=C/c2ccccc2OCc2ccc(C(=O)O)cc2)NC1=S	?	-28%	-25%	-17%	10%	-29%
CCOc1ccc(NC(=O)COC(=O)CCN2C(=O)C3CC=CCC3C2=O)cc1OCC (centres undefined)	4µM*	?	-21%	7%	nt	?
Cc1ccccc1-c1cncnc1N(C)Cc1ccco1	nt	nt	nt	nt	50µM*	nt
COc1ccc(N/C(=C2\CCCC2=O)C2CCCCC2)cc1	nt	56µM*	-11%	?	nt	nt
CSc1ccc(C2c3[nH]c4ccccc4c3CCN2C(=O)c2ccnn2C)cc1 (centres undefined)	40µM*	?	-5%	-10%	-8%	?
Cc1ccc(S(=O)(=O)Cn2nnnc2C(c2ccccn2)N2CCN(c3ccccc3)CC2)cc1 (centres undefined)	35µM*	-28%	-7%	-1%	-8%	?
Cc1ccc(CNC(=O)c2ccc(Br)o2)cc1	-57%[12.7 µM]	-9%	8%	-11%	-26%	-22%
O=C(N[C@@H](Cc1c[nH]c2ccccc12)C(=O)O)c1ccc(Cl)cc1	22%	-14%	15%	4%	27%	19%
CCn1c(SCC(=O)NC2CCCCC2)nnc1C(C)NC(=O)c1ccccc1F (centres undefined)	15%[59 µM]	4%	67%	-16%	13%	11%
COc1ccc(NC(=O)CN(c2cc(C)cc(C)c2)S(=O)(=O)c2c(C)n[nH]c2C)cc1	-16%	50µM*	-9%	30µM*	10%	6%
CC(C)C[C@@H](CC(=O)N[C@@H](CCC(=O)O)CC(=O)O)NC(=O)[C@@H]1CNCC[C@H]1NC(=O)C[C@@H](NC(=O)C[C@H](Cc1c[nH]c2ccccc12)NC(=O)[C@@H]1CNCC[C@H]1N)C(C)C	nt	nt	nt	nt	-23%	nt
Cc1cc2nc(/C(C#N)=C\c3ccc(-c4ccccc4C(=O)O)o3)[nH]c2cc1C	?	-16%	4%	79%	-3%	?
COc1ccc(NC(=O)CSc2nc(-c3ccco3)cc(C(F)(F)F)n2)cc1	-32%[59 µM]	-10%	28%	nt	nt	-7%
CCOC(=O)c1c(C)[nH]c(C)c1S(=O)(=O)N1CCCC(C(=O)Nc2ccccc2OCC)C1 (centres undefined)	-20%[59 µM]	-19%	34%	nt	nt	?
O=C(NCc1ccco1)C1Cc2ccccc2CN1C(=O)c1ccco1 (centres undefined)	-4%	?	-5%	-10%	14%	79µM*
O=C(O)[C@@H]1CCCNC1	30%[21.5 µM]	nt	nt	nt	-7%	nt
CC(=O)Nc1ccc(S(=O)(=O)N(Cc2ccco2)Cc2cc3ccccc3[nH]c2=O)cc1	35µM*	-18%	55%	-7%	1%	-31%
Cn1c2cc(Br)sc2c2cnn(Cc3ccccc3F)c(=O)c21	nt	1%	nt	nt	nt	nt
CCN(c1ccccc1)S(=O)(=O)c1ccc(OC)c(NC(=O)C2CCC2)c1	nt	-6%	13%	-9%	nt	nt
O=Cc1ccc(N2N=C(c3ccccc3)CC2c2ccccc2)cc1 (centres undefined)	264%	142%	215%	2%	-11%	83%
CC(Sc1nn(-c2ccc(F)cc2)c(=S)s1)C(=O)c1c(N)n(C)c(=O)n(C)c1=O (centres undefined)	50µM*	-19%	0%	-4%	nt	-13%
Cc1ccc(NC(=O)C2CCCN(S(=O)(=O)c3ccc4c(c3)CCCC(=O)N4)C2)cc1Cl (centres undefined)	-5%[59 µM]	-1%	47%	nt	nt	7%[57.1 µM]
